Source: PubChem BioAssay
SW480 rerep: inducers of DNA re-replication in SW480 colon cancer cells; Potency, µM (series often up to 46.1 µM), for the others: at the top dose re-replication activation, hits mostly activators; AID 624297; hit rate 1.8% among 340,000; SW480 DNA re-replication, Hoechst DNA content imaging, 48 h; further: potency means the concentration at half of the fitted maximal effect; % of control where 0% means no effect; nearly all actives have a fitted effect of over 55% in size
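Readout is total intensity of Hoechst-stained nuclei, excited at 405 nm and collected at 500-530 nm. Compound treatment lasted 48 hr at 37 C in 5% CO2 before staining.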
IL-1B inflam inh: inhibitors of inflammasome signaling (IL-1 beta secretion); AID 743279; THP-1 LPS/ATP IL-1B secretion, AlphaLISA, 16 h; active compounds read low; activity change, % at 57.5 µM; hit rate 4.7% among 360,000; in the data active means activity change below about -50%; inconclusive means mostly about -30% to -49%; further: on the % scale 0 is the no-effect control and ±100 the full control effect
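Secreted IL-1B measured by AlphaLISA bead assay after 16 h compound exposure of THP-1 cells; compounds (final up to 57.5 uM) added 1 h before LPS (250 ng/mL) and ATP (1.25 mM) stimulation; lower signal means less secretion.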
Chronic BCR inh: inhibitors of chronic active B-cell receptor signaling. ABC-DLBCL IkBa-CBG/CBR reporter, luminescence ratio, 4 h. Potency, µM (highest dose often 46.1 µM), for inactives: top-dose activity change, negative = inhibition, actives largely listed as inhibitors. hit rate 0.05% among 340,000; active means well fitted inhibition curve with a large enough effect in the signal ratio, with a control signal flat, not every such curve was filed as active; inconclusive means small, poorly fitted or top-dose-only effect, or effect the other way, or a change in a side signal; the % refers to the signal ratio;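 further: potency means the concentration at half of the fitted maximal effect; plate controls were basal doxycycline-induced cells for no effect and cells given 10 µM MG132 for full effect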
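TMD8 human ABC-DLBCL cells with doxycycline-inducible IκBα–green luciferase fusion and unfused red luciferase, in 0.5% FBS medium; compounds up to 46 uM, 4 h at 37C. Green/red luminescence ratio, filter-overlap corrected, fitted to concentration-response curves.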
MCF10A rereplic: DNA re-replication induction in MCF 10a cells | MCF 10A DNA re-replication, Hoechst nuclear intensity, 48 h | Potency, µM (highest dose often 46.1 µM), without a hit: top-dose activity, positive = re-replication, hits mostly activators | hit rate 2.9% among 350,000; further: potency means the concentration at half of the fitted maximal effect; % of control where 0% means no effect; nearly all actives have a fitted effect of over 50% in size
DT40 TDP1 no CPT: qHTS for Inhibitors of human tyrosyl-DNA phosphodiesterase 1 (TDP1): qHTS in cells in absence of CPT. DT40 Tdp1-/- hTDP1 cells, no CPT, ATP luminescence, 48 h. Potency, µM (series often up to 46.2 µM), without a hit: at the top dose activity change, negative = growth inhibition, actives largely listed as inhibitors. hit rate 15% among 420,000; further: potency means the concentration at half of the fitted maximal effect; on the % scale 0 is the no-effect control and ±100 the full control effect; nearly all actives have a fitted effect of over 55% in size
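Growth kinetics read by CellTiter-Glo luminescence after ≥48 hr at 37 °C. Cells: DT40 Tdp1-/- stably carrying human TDP1, 400 per well, compound exposure in the absence of CPT (DMSO vehicle).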
TDP1 cell CPT: growth inhibition of DT40 Tdp1-/-;hTDP1 cells with camptothecin (screen for TDP1 inhibitors); Potency, µM (doses to about 46.2 µM), for inactives: at the highest dose activity change, negative = growth inhibition, most hits filed as inhibitors; AID 686979; hit rate 12% among 420,000; chicken DT40 Tdp1-/-;hTDP1 cells + 20 nM CPT, ATP luminescence, 48 h; further: potency means the concentration at half of the fitted maximal effect; on the % scale 0 is the no-effect control and ±100 the full control effect; nearly all actives have a fitted effect of over 55% in size
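Cell growth measured by CellTiter-Glo luminescence after a minimum 48 h, 37 C compound exposure with 20 nM CPT in Tdp1-knockout DT40 cells stably expressing hTDP1, seeded 400/well; qHTS titration format.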
* marks the source's active call; other numbers are inactive results; ! = not active in a repeat; [ ] = dose if it differs, or a comment. This is a sample that favours compounds with a hit; in the whole collection about 19% have one here. Unless noted, the call rests on the fitted dose curve; in most records, active means well fitted curve in the direction sought with a large enough effect; inconclusive means small, poorly fitted or top-dose-only effect, or another doubt; inactive means no such curve, though single readings can be large; an effect the other way counts as inactive or inconclusive.

How did COc1ccc(C(=O)Nn2c(C)nc3ccccc3c2=O)cc1[N+](=O)[O-] do in these assays?
SW480 rerep: -21%; IL-1B inflam inh: -8; Chronic BCR inh: 0%; MCF10A rereplic: 1%; DT40 TDP1 no CPT: -2%; TDP1 cell CPT: 7%

What do the screens show for `CCOc1ccc(NC(=O)CN(C)C(=O)c2ccccc2OCCOc2ccccc2)cc1OCC`?
SW480 rerep: 0%; IL-1B inflam inh: -8; Chronic BCR inh: -12%; MCF10A rereplic: 10%; DT40 TDP1 no CPT: 8.2µM*; TDP1 cell CPT: inconclusive

Results for O=C(CCc1ccc(S(=O)(=O)N2CCOCC2)cc1)OCC(=O)c1ccccc1F ?
SW480 rerep: -6%; IL-1B inflam inh: 0; Chronic BCR inh: 4%; MCF10A rereplic: -2%; DT40 TDP1 no CPT: 1%; TDP1 cell CPT: -1%

What do the screens show for `CC1CCN(C(=O)c2[nH]cnc2C(=O)Nc2cccc(Cl)c2)CC1`?
SW480 rerep: -8%; IL-1B inflam inh: -28; Chronic BCR inh: 1%; MCF10A rereplic: 24%; DT40 TDP1 no CPT: inconclusive; TDP1 cell CPT: inconclusive

How did Cc1[nH]nc2nc(SCC(=O)NC3CCCCC3)n(-c3ccc(Br)cc3)c(=N)c12 do in these assays?
SW480 rerep: inconclusive; IL-1B inflam inh: 51; Chronic BCR inh: -10%; MCF10A rereplic: 12µM*; DT40 TDP1 no CPT: 6.5µM*; TDP1 cell CPT: 8.2µM*

How did COc1cccc2[nH]c3c(N4CCN(Cc5ccc6c(c5)OCO6)CC4)ncnc3c12 do in these assays?
Chronic BCR inh: -1%

What do the screens show for `CCCCC/C=C\C/C=C\CCCCCCCC(=O)NC(C)c1ccccc1` (configuration not stated)?
DT40 TDP1 no CPT: 3%; TDP1 cell CPT: -15%

What do the screens show for `COc1cccc(Nc2ncc3nc(-c4cccs4)c(=O)n(C[C@H]4CCCO4)c3n2)c1`?
DT40 TDP1 no CPT: -18%; TDP1 cell CPT: inconclusive

What do the screens show for `Cc1cc(Cl)c(OCCCn2cncn2)c(Br)c1`?
SW480 rerep: 2%[9.22 µM]; IL-1B inflam inh: inconclusive; Chronic BCR inh: -4%; MCF10A rereplic: 5%; DT40 TDP1 no CPT: -26%; TDP1 cell CPT: -8%

How did O=C(c1nnsc1S(=O)c1ccc(Cl)cc1)N1CCOCC1 (configuration not stated) do in these assays?
SW480 rerep: 3%; IL-1B inflam inh: -104*; Chronic BCR inh: inconclusive; MCF10A rereplic: 18%; DT40 TDP1 no CPT: 0.82µM*; TDP1 cell CPT: 0.46µM*

How did COc1ccc(OC)c(NC(=O)C(C)n2c(=O)c(-c3ccccc3NC(C)=O)nc3ccccc32)c1 (configuration not stated) do in these assays?
DT40 TDP1 no CPT: inconclusive; TDP1 cell CPT: 23µM*

What do the screens show for `O=C1OC(c2ccc(F)cc2)=N/C1=C\c1ccc(Br)o1`?
SW480 rerep: 0%; IL-1B inflam inh: 3; Chronic BCR inh: 1%; MCF10A rereplic: 1%; DT40 TDP1 no CPT: 13µM*; TDP1 cell CPT: inconclusive

What do the screens show for `O=C(O)COCCN1CCN(C(c2ccccc2)c2ccc(Cl)cc2)CC1` (configuration not stated)?
SW480 rerep: -9%; IL-1B inflam inh: 1; Chronic BCR inh: -24%; MCF10A rereplic: 0%; DT40 TDP1 no CPT: 15µM*!; TDP1 cell CPT: inconclusive

How did CN1CCN(C(=O)CN2C(=O)COc3ccc(S(=O)(=O)N4CCOCC4)cc32)CC1 do in these assays?
SW480 rerep: -3%; IL-1B inflam inh: 4; Chronic BCR inh: 1%; MCF10A rereplic: 0%; DT40 TDP1 no CPT: 25%; TDP1 cell CPT: 7%

What do the screens show for `COc1ccc(-c2[nH]ncc2CN2CCCC(C(=O)c3cccc(OC)c3)C2)cc1` (configuration not stated)?
SW480 rerep: -9%; IL-1B inflam inh: -19; Chronic BCR inh: -6%; MCF10A rereplic: 13%; DT40 TDP1 no CPT: -1%; TDP1 cell CPT: 1%

How did CCCCCOC(=O)C1=C(C)Nc2nnnn2C1c1ccccc1Cl (configuration not stated) do in these assays?
SW480 rerep: -3%; IL-1B inflam inh: 9; Chronic BCR inh: 6%; MCF10A rereplic: inconclusive; DT40 TDP1 no CPT: 21µM*; TDP1 cell CPT: inconclusive

What do the screens show for `CCc1ccc(NC(=O)c2sc3nc(C)c(C(=O)Nc4ccc(C)cc4C)c(-c4ccco4)c3c2N)cc1`?
DT40 TDP1 no CPT: -15%; TDP1 cell CPT: 0%

How did O=C(O)CSc1c(-c2ccccc2)c2cc(Cl)ccc2[nH]c1=O do in these assays?
SW480 rerep: 0%; IL-1B inflam inh: 10; Chronic BCR inh: inconclusive; MCF10A rereplic: 15%; DT40 TDP1 no CPT: -4%; TDP1 cell CPT: -4%

Results for O=C(Nc1nc2ccccc2s1)c1ccc(N2CCCCC2)c([N+](=O)[O-])c1 ?
SW480 rerep: 3%; IL-1B inflam inh: -11; Chronic BCR inh: inconclusive; MCF10A rereplic: 6%; DT40 TDP1 no CPT: 15µM*; TDP1 cell CPT: 23µM*

What do the screens show for `COc1ccc(C(=O)CSc2nccn2C)c(OC)c1`?
SW480 rerep: -9%; IL-1B inflam inh: -1; Chronic BCR inh: inconclusive; MCF10A rereplic: -34%; DT40 TDP1 no CPT: 9%; TDP1 cell CPT: 5%

How did O=C(OCC(=O)N1CCN(Cc2ccccc2)CC1)c1cc(Cl)ccc1[N+](=O)[O-] do in these assays?
SW480 rerep: -7%; IL-1B inflam inh: 26; Chronic BCR inh: -8%; MCF10A rereplic: -3%; DT40 TDP1 no CPT: 0%; TDP1 cell CPT: 1%

What do the screens show for `O=C(OCC(=O)N(CCc1ccccc1)Cc1ccccc1)c1ccc(F)c(S(=O)(=O)N2CCOCC2)c1`?
SW480 rerep: -7%; IL-1B inflam inh: 15; MCF10A rereplic: 6%; DT40 TDP1 no CPT: 2.9µM*; TDP1 cell CPT: inconclusive

Results for Cc1cccc(C(=O)Nc2nnc(S(=O)(=O)N3CCCc4ccccc43)s2)c1 ?
DT40 TDP1 no CPT: 16µM*; TDP1 cell CPT: inconclusive

Results for COc1cc(C2c3cc4c(cc3OC(N3CCOCC3)C2C)OCO4)cc(OC)c1OC(C)=O (configuration not stated) ?
SW480 rerep: inconclusive; IL-1B inflam inh: 21; MCF10A rereplic: inconclusive; DT40 TDP1 no CPT: 26µM*; TDP1 cell CPT: inconclusive

What do the screens show for `O=C(c1cc2sccc2n1Cc1ccccc1)N1CCN(c2nc3ccccc3s2)CC1`?
SW480 rerep: 3%; IL-1B inflam inh: -3; Chronic BCR inh: inconclusive; MCF10A rereplic: 2%; DT40 TDP1 no CPT: 15µM*; TDP1 cell CPT: 15µM*

How did COCC1CCN(C(=O)c2cc(COc3ccc(F)cc3F)on2)C1 (configuration not stated) do in these assays?
SW480 rerep: 5%; IL-1B inflam inh: -6; Chronic BCR inh: -1%; MCF10A rereplic: inconclusive; DT40 TDP1 no CPT: inconclusive; TDP1 cell CPT: -21%
